{"source": "PubChem BioAssay (Tox21)", "note": "Records with an inconclusive call do not appear. Entries that show only a call come without a potency. The source made the active and inactive calls. Unless noted, calls follow the shape of the dose curve; as a rule, active = well fitted inhibition curve with a large enough effect in the repeat runs (not every such curve was filed as active); inconclusive = weak or mixed curves; inactive = flat fitted curve, though single readings scatter.", "data": [{"test_system": "not listed separately", "assay": "qHTS assay to identify small molecule agonists of the TGF-beta/Smad signaling pathway - cell viability counter screen (AID 1346829; active = well fitted cell-killing curve with a large enough effect in the repeat runs; also: top concentration of the series differs between compounds; nearly all actives have a fitted effect of over 45% in size)", "conditions": "SBE-bla HEK293T viability, CellTiter-Glo luminescence, 5 h; series mostly up to 76.8 µM", "in_short": "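Same-well cytotoxicity: CellTiter-Glo added after the 2 hr room-temperature beta-lactamase substrate step, luminescence measured 30 min later; cells had 5 hr of compound at 37 C.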", "values": [{"smiles": "CCC1(CC)C(=O)C=CNC1=O", "Potency": "inactive"}, {"smiles": "CC[C@H](O)C(C[C@H](C)N(C)C)(c1ccccc1)c1ccccc1", "Potency": "inactive"}, {"smiles": "CC1N=C(N)OC1c1ccccc1", "note": "(configuration not stated)", "Potency": "inactive"}, {"smiles": "O=C/C=C/c1ccco1", "Potency": "inactive"}, {"smiles": "O=C(Cl)/C=C/C(=O)Cl", "Potency": "inactive"}, {"smiles": "C[C@H](N)C(=O)c1ccccc1", "Potency": "inactive"}]}, {"test_system": "not listed separately", "assay": "qHTS assay to identify small molecule agonists of the TGF-beta/Smad signaling pathway (AID 1346859; active = well fitted activation curve with a large enough effect in the signal ratio in the repeat runs, not every such curve was filed as active; the % refers to the signal ratio)", "conditions": "SBE-bla HEK293T, TGF-beta/Smad beta-lactamase reporter, 5 h; series mostly up to 76.8 µM", "in_short": "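After overnight seeding, SBE-bla HEK 293T cells are dosed with compounds in DMSO and kept 5 hr at 37 C, 5% CO2. LiveBLAzer-type FRET substrate is then applied for 2 hr at room temperature.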", "values": [{"smiles": "COC(=O)c1ccccc1CS(=O)(=O)NC(=O)Nc1nc(OC)cc(OC)n1", "outcome": "inactive"}, {"smiles": "CN(C)CCN(C)C", "outcome": "inactive"}, {"smiles": "COc1cc(CC(C)N)cc(OC)c1OC", "note": "(configuration not stated)", "outcome": "inactive"}, {"smiles": "ClC(Cl)(Cl)Cl", "outcome": "inactive"}, {"smiles": "COC(=O)c1ccc(CBr)cc1", "outcome": "inactive"}, {"smiles": "COc1cc(CCN)cc(OC)c1OC", "outcome": "inactive"}, {"smiles": "Oc1ccc2c3c1O[C@H]1[C@@H](O)C=C[C@H]4[C@@H](C2)NCC[C@@]341", "outcome": "inactive"}, {"smiles": "O=C(Cl)CCl", "outcome": "inactive"}, {"smiles": "CC(C)NCC(O)c1ccc([N+](=O)[O-])cc1", "note": "(configuration not stated)", "outcome": "inactive"}, {"smiles": "CCOP(=S)(OCC)Oc1ccc(Cl)cc1Cl", "outcome": "inactive"}, {"smiles": "O=C(O)C(F)(F)C(F)(F)C(F)(F)C(F)(F)C(F)(F)C(F)(F)F", "outcome": "inactive"}, {"smiles": "NC1(c2ccccc2)CCCCC1", "outcome": "inactive"}, {"smiles": "CC(C)(C)C(=O)Cl", "outcome": "inactive"}, {"smiles": "Cc1ccc(S(=O)(=O)N[C@@H](CCCCN)C(=O)CCl)cc1", "outcome": "inactive"}, {"smiles": "C#CC(C)(C)O", "outcome": "inactive"}, {"smiles": "C=C(Cl)CCl", "outcome": "inactive"}, {"smiles": "Oc1ccc(Cc2ccc(O)cc2)cc1", "outcome": "inactive"}, {"smiles": "CC#Cc1cc(C)nc(Nc2ccccc2)n1", "outcome": "inactive"}, {"smiles": "CCOC(=O)Nc1cccc(OC(=O)Nc2ccccc2)c1", "outcome": "inactive"}, {"smiles": "CCCC(C)(COC(N)=O)COC(N)=O", "outcome": "inactive"}, {"smiles": "CCOC(=O)C(SP(=S)(OC)OC)c1ccccc1", "note": "(configuration not stated)", "outcome": "inactive"}, {"smiles": "CCc1cc(OC)c(C[C@H](C)N)cc1OC", "outcome": "inactive"}, {"smiles": "COc1ccc2c(C(=O)c3ccc(Cl)cc3)c(C)n(CC(=O)O)c2c1", "outcome": "inactive"}, {"smiles": "CC1N=C(N)OC1c1ccccc1", "note": "(configuration not stated)", "outcome": "inactive"}, {"smiles": "O=C/C=C/c1ccco1", "outcome": "inactive"}, {"smiles": "O=C(Cl)/C=C/C(=O)Cl", "outcome": "inactive"}, {"smiles": "C[C@H](N)C(=O)c1ccccc1", "outcome": "inactive"}]}, {"biological_target": "Thyrotropin-releasing hormone receptor (Homo sapiens) (UniProt P34981)", "sequence (P34981 whole entry, looked up)": "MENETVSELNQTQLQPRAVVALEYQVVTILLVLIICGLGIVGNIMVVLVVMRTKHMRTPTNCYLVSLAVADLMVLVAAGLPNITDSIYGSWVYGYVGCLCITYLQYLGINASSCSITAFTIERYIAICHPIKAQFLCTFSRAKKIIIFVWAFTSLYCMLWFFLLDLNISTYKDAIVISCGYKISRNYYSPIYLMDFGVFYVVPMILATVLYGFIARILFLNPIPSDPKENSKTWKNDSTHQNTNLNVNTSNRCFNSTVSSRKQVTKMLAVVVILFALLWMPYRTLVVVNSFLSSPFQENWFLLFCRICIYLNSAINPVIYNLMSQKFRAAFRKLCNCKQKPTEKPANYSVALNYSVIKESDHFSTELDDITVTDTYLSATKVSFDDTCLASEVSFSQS", "assay": "qHTS assay to identify small molecule antagonists of the thyrotropin-releasing hormone receptor (TRHR) signaling pathway (AID 1346877)", "conditions": "TRHR-HEK293, TRH-induced calcium fluorescence, antagonist mode; series mostly up to 51.3 µM", "in_short": "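TRHR-expressing HEK293 cells were seeded, cultured 18 h at 37 °C, then loaded with calcium dye for 2 h. Compounds were pre-incubated 5 min at room temperature before 1 nM TRH (final) was added, and kinetic fluorescence was recorded for 3 min.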", "values": [{"smiles": "COC(=O)c1ccccc1CS(=O)(=O)NC(=O)Nc1nc(OC)cc(OC)n1", "Potency": "inactive"}, {"smiles": "BrCCc1ccccc1", "Potency": "inactive"}, {"smiles": "CN(C)CCN(C)C", "Potency": "inactive"}, {"smiles": "ClC(Cl)(Cl)Cl", "Potency": "inactive"}, {"smiles": "COC(=O)c1ccc(CBr)cc1", "Potency": "inactive"}, {"smiles": "O=C(Cl)CCl", "Potency": "inactive"}, {"smiles": "CC(C)NCC(O)c1ccc([N+](=O)[O-])cc1", "note": "(configuration not stated)", "Potency": "inactive"}, {"smiles": "CCOP(=S)(OCC)Oc1ccc(Cl)cc1Cl", "Potency": "inactive"}, {"smiles": "NC1(c2ccccc2)CCCCC1", "Potency": "inactive"}, {"smiles": "CC(C)(C)C(=O)Cl", "Potency": "inactive"}, {"smiles": "Cc1ccc(S(=O)(=O)N[C@@H](CCCCN)C(=O)CCl)cc1", "Potency": "inactive"}, {"smiles": "C=C(Cl)CCl", "Potency": "inactive"}, {"smiles": "CC#Cc1cc(C)nc(Nc2ccccc2)n1", "Potency": "inactive"}, {"smiles": "CCOC(=O)Nc1cccc(OC(=O)Nc2ccccc2)c1", "Potency": "inactive"}, {"smiles": "CCOC(=O)C(SP(=S)(OC)OC)c1ccccc1", "note": "(configuration not stated)", "Potency": "inactive"}, {"smiles": "CCc1cc(OC)c(C[C@H](C)N)cc1OC", "Potency": "inactive"}, {"smiles": "CCC1(CC)C(=O)C=CNC1=O", "Potency": "inactive"}, {"smiles": "CC1N=C(N)OC1c1ccccc1", "note": "(configuration not stated)", "Potency": "inactive"}, {"smiles": "C[C@H](N)C(=O)c1ccccc1", "Potency": "inactive"}]}]}
